Consider 10 compounds from ChEMBL document CHEMBL3988442, “University of Dundee, Small-Polar-MMV Screening Library” (2021).

What all share (parameters): scale not given: direction of the effect not stated beside the values
The target in test [1] is Protein translocase subunit SecA (Escherichia coli (strain K12)) (UniProt P10408). Description: Assay to Identify E. coli SecA ATPase Inhibitors. It counts as functional. The following applies: 30 µM.
In test [2] the target is T1, Ubiquitin-activating enzyme e1, putative (Leishmania donovani (strain BPK282A1)) (UniProt E9BSI1).
T1 sequence (whole entry): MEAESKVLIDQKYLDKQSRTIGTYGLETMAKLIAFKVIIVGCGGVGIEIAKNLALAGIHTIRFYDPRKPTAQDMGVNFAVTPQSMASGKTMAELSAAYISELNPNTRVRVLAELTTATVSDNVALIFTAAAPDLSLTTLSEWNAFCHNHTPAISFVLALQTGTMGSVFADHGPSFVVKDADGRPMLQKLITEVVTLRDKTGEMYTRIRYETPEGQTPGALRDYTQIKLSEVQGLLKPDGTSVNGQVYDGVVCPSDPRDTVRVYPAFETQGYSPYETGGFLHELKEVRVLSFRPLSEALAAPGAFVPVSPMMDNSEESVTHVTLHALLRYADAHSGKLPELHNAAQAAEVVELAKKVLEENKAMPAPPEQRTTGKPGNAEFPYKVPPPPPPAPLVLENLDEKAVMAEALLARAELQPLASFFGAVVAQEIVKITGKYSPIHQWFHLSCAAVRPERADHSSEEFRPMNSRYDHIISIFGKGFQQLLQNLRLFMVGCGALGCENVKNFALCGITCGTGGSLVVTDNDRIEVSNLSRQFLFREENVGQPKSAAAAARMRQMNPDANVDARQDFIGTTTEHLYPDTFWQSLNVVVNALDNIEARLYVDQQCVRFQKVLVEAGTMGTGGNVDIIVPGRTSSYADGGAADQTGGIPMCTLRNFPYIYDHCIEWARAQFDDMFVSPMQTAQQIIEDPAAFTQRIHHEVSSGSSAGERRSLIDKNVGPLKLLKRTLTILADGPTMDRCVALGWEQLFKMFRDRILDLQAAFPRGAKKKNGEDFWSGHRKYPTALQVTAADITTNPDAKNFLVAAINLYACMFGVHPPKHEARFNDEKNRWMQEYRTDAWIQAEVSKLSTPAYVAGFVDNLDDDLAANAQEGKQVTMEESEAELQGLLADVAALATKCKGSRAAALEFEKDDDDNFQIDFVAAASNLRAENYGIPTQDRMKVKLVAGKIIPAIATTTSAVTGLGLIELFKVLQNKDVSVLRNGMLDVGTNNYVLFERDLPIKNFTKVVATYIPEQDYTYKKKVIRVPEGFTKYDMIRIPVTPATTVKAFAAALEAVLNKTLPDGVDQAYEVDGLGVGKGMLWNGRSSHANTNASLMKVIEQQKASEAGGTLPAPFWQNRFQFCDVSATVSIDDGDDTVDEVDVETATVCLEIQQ
Description: Leishmania donovani Ubiquitin Activating Enzyme (LdE1). The format is functional. The conditions noted are these: 30 µM.

Test [3] has as its target AMP-activated protein kinase, AMPK (Homo sapiens) (UniProt P54646+O43741+P54619+Q9UGJ0+Q9Y478+Q13131+Q9UGI9). Description: AMP-dependent Kinase enzyme assay. An in vitro enzyme assay that detects ADP turnover that is directly proportional to AMPK activity. This uses naive AMPK that is activated during the assay with MK-8722. It counts as functional. The following applies: 30 µM.

Test [4] deals with Sialic acid-binding Ig-like lectin 9 (Homo sapiens) (UniProt Q9Y336). The test is described as follows: Hs-Siglec9 ALPHAscreen SOP 20170721. The following applies: 10 µM.
The next test deals with Trypanosoma cruzi. Description: Trypanosoma cruzi phosphomannomutase and mannose-1-phosphate guanylyltransferase assay. The format is functional. The conditions noted are these: 10 µM.
Test [5] addresses T2, Arginase-2, mitochondrial (Homo sapiens) (UniProt P78540).
T2 sequence (whole entry): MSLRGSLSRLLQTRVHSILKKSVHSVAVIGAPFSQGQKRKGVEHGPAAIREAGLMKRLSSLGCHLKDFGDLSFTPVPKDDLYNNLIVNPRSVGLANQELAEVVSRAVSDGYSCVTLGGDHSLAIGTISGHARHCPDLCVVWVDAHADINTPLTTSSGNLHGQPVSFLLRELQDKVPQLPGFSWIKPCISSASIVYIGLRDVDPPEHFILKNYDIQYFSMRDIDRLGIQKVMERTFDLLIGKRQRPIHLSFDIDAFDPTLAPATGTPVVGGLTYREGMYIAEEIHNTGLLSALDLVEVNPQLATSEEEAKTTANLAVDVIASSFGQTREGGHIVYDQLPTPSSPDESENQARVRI
The test is described as follows: in vitro enzyme assay to detect the production of urea directly proportional to the activity of Arginase II. Further: in the data most compounds retested in dose-response had high values. The format is functional. The conditions noted are these: 33.3 µM.

In test [6] the target is T3, Proteasome subunit beta (Trypanosoma cruzi) (UniProt O96673).
T3 sequence (whole entry): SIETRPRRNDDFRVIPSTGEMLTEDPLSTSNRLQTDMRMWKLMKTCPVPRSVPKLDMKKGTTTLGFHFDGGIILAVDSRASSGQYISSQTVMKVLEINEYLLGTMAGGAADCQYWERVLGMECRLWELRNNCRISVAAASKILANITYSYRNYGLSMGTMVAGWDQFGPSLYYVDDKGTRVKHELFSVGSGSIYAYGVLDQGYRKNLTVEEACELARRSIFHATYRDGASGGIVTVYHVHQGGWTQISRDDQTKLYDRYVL
The test is described as follows: Trypanosoma cruzi proteasome chymotrypsin-like activity (TcProtChymo) assay. Further: in the data most compounds retested in dose-response had high values. It counts as functional. The following applies: 9.37 µM.

The next test is filed under the species Homo sapiens. The test is described as follows: To identify inhibition of the IFN signalling (Jak-Stat) pathway via expression of an eGFP reporter gene under the control of an IFN-stimulated response element (ISRE) containing MxA promoter. The format is functional. The conditions noted are these: 30 µM.
Test [7] deals with T4, Tyrosyl-tRNA synthetase, putative (Trypanosoma cruzi (strain CL Brener)) (UniProt Q4DSP6).
T4 sequence (whole entry): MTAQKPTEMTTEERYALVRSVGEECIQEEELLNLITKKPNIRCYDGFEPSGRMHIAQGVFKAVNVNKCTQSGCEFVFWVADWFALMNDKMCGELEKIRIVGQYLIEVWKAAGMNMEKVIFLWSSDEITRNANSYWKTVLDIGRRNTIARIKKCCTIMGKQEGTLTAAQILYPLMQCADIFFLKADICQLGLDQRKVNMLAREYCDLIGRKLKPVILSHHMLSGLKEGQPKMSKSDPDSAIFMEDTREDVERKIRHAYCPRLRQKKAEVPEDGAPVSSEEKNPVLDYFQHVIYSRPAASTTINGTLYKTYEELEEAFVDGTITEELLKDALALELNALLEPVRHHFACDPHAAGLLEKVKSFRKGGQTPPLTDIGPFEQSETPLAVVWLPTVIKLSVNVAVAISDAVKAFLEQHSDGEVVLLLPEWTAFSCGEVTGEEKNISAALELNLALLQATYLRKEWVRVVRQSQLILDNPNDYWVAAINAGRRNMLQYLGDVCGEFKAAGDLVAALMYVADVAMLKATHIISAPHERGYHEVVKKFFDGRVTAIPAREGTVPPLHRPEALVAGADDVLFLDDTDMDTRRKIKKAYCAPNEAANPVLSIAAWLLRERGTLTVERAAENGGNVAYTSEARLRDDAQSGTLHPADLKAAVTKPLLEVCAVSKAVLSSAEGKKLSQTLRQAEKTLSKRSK
Description: Trypanosoma cruzi tyrosyl tRNA synthetase (TcYRS) _High Tyrosine SOP. Further: in the data most compounds retested in dose-response had high values. The conditions noted are these: 30 µM. The format is functional.

The target in test [8] is T4, Tyrosyl-tRNA synthetase, putative (Trypanosoma cruzi (strain CL Brener)). Description: Trypanosoma cruzi tyrosyl tRNA synthetase (TcYRS) SOP. The format is functional. The following applies: 30 µM.
Test [9] deals with Chromo domain-containing protein 1 (Saccharomyces cerevisiae (strain ATCC 204508 / S288c) (Baker's yeast)) (UniProt P32657). The test is described as follows: ScCHD-1 Enzyme Inhibition Assay. Further: in the data most compounds retested in dose-response had high values. It counts as functional. The following applies: 30 µM.

The structures appear in SMILES notation. For some assays here: Entries with a potency or affinity are not part of this list.

Sequence of Chromo domain-containing protein 1 (Saccharomyces cerevisiae (strain ATCC 204508 / S288c) (Baker's yeast)) (P32657 whole entry, the tested form may be a part): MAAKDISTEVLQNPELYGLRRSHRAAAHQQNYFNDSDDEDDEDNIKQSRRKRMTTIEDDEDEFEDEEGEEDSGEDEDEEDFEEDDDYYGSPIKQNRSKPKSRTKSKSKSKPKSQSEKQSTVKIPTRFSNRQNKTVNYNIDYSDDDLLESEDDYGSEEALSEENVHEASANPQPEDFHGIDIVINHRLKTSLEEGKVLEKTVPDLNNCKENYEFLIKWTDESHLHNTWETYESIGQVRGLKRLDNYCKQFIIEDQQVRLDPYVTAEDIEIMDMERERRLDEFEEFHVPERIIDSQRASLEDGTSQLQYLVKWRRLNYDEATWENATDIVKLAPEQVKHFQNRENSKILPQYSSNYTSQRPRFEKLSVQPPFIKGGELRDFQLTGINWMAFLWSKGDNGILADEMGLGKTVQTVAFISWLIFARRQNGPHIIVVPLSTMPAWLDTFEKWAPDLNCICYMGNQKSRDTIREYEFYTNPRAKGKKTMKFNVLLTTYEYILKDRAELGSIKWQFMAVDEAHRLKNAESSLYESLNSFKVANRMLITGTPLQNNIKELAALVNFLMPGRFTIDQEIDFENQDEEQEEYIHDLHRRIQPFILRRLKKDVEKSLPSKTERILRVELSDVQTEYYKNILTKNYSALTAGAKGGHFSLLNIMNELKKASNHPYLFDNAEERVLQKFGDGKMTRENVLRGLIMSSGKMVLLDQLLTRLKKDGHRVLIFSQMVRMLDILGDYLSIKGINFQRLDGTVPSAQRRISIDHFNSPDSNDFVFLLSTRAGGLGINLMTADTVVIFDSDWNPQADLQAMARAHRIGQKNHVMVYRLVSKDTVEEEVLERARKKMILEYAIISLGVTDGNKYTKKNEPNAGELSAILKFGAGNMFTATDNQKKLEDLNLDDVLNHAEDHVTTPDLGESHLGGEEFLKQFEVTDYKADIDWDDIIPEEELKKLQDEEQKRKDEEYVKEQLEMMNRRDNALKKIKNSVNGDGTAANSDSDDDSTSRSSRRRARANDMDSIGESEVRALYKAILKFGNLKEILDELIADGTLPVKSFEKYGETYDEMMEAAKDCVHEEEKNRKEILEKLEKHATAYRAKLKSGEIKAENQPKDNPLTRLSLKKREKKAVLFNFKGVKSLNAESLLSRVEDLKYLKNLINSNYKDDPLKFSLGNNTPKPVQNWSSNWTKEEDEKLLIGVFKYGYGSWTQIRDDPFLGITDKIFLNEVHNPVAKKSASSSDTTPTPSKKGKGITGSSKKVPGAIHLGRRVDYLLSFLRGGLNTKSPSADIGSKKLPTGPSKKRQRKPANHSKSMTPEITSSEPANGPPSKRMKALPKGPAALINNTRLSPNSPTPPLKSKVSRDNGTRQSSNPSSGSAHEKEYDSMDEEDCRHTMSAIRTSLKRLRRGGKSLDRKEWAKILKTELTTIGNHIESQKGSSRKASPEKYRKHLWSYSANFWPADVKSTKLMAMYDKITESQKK
Sequence of Sialic acid-binding Ig-like lectin 9 (Homo sapiens) (Q9Y336 whole entry): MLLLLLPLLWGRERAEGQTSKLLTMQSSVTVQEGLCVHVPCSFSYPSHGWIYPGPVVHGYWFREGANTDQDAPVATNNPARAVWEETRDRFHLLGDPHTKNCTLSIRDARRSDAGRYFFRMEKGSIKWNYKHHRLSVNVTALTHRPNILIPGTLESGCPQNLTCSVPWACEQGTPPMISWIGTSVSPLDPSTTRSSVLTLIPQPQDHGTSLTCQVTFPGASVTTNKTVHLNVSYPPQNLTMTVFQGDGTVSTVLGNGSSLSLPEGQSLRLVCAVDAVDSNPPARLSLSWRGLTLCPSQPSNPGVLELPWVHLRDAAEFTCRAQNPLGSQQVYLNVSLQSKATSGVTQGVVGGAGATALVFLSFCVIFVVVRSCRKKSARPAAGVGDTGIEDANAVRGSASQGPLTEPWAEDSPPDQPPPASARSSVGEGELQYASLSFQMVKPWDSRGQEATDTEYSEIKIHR
Sequence of Protein translocase subunit SecA (Escherichia coli (strain K12)) (P10408 whole entry): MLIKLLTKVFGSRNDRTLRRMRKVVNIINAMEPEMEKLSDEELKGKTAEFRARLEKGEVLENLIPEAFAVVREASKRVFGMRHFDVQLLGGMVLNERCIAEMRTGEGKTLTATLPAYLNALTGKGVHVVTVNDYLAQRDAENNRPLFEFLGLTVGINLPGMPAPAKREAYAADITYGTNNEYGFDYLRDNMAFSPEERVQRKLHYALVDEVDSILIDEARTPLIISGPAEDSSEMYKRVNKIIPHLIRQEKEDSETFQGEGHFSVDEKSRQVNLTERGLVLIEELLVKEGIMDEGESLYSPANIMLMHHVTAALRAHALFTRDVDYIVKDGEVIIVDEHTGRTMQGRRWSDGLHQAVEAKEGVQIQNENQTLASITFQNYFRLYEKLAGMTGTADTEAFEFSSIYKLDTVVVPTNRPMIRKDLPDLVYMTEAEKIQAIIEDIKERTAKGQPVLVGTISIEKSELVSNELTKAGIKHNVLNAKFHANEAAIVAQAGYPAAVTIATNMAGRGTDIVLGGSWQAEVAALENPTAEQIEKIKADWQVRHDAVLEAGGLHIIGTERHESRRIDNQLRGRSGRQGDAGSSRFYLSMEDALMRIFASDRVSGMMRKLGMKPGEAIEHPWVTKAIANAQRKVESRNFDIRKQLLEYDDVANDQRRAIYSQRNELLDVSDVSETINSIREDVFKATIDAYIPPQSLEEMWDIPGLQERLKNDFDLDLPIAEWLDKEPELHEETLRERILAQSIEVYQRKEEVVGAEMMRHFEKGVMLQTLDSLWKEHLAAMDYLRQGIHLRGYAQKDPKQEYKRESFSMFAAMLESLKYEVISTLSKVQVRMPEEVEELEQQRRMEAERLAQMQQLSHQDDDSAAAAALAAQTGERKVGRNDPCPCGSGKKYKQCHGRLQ

For the compound `CNC(=O)CC1CC2(CCN(Cc3nccs3)CC2)c2ccccc21` (stereo not given), the Percent Effect in test [1] is -3.09%; in test [2], 16.2%; in test [3] it was -8.78%; in test [4], 1.43%; in the test with Trypanosoma cruzi, 3.52%; in test [5], 3.75%. Besides, the Percent Effect in test [6] was 11.8%; in the test listed under Homo sapiens, -4.56%; in [7] it was 7.92%; in test [8], 8.54%; in [9], -7.65%.

Consider `CS(=O)(=O)NC1CCCN(C(=O)NCc2cccnc2)C1` (stereo not given), for which the Percent Effect was -2.71% in [1]; 15.6% in [2]; 3.96% in test [3]; 1.09% in test [4]; 2.25% in the test with Trypanosoma cruzi; 1.9% in test [5]. Besides, the Percent Effect in test [6] was 14.2%; in the test listed under Homo sapiens, -2.36%; in test [7], 7.62%; in [8] it was 18.8%; in test [9], -11.9%.

On to `COc1ccc(C(=O)NS(=O)(=O)c2ccc(C#N)cc2C(F)(F)F)cc1`, for which the Percent Effect in test [1] is -1.41%; in test [2] it was -10.8%; in test [3], 20.6%; in test [4], 0.998%; with Trypanosoma cruzi, 0.472%; in [5], 6.41%. Moreover, the Percent Effect was -3.06% in test [6]; 11.2% in the test filed under Homo sapiens; -2.46% in [7]; -1.24% in [8]; -2.1% in test [9].

As to `Cc1cc(NC(=O)CN2CCN(c3nccs3)C(C)C2)n(C)n1` (stereo not given), the Percent Effect is -1.17% in [1]; -2.7% in [2]; -3.28% in test [3]; 12% in test [4]; 0.279% in the test with Trypanosoma cruzi; 0.924% in [5]. Also, the Percent Effect in test [6] is 4.49%; in the test filed under Homo sapiens, -4.36%; in test [7] it was 1.98%; in [8], 3.66%; in [9], 10.5%.

Consider `CC(C)c1ncc2c(n1)CN(Cc1cccc(C#N)c1)CC2`, for which the Percent Effect in test [1] is -3.01%; in test [2], 0%; in test [3], -28.8%; in [4], 8.37%; with Trypanosoma cruzi it was 4.89%; in [5] it was 3.06%. Moreover, the Percent Effect in test [6] was 5.01%; in the test filed under Homo sapiens, -9.04%; in [7] it was 5.39%; in test [8] it was 4.88%; in [9], 2.88%.

As to `O=C(c1cccs1)N1CCC(O)(CN2CCc3ccccc3C2)C1` (stereo not given), the Percent Effect is -1.45% in [1]; 4.05% in [2]; 0.49% in test [3]; 2.19% in test [4]; -4.74% with Trypanosoma cruzi; 5.34% in [5]. The Percent Effect in test [6] was 11.7%; in the test filed under Homo sapiens, 7.61%; in test [7], 2.15%; in [8], 3.9%; in [9], -12.6%.

With `O=C(CCC1CCCC1)NCCn1nc(C2CCNC2)c2cccnc21` (stereo not given), the Percent Effect was -0.0662% in [1]; 0% in test [2]; 8.6% in [3]; 2.58% in [4]; 4.53% in the test with Trypanosoma cruzi; -0.699% in [5]. In addition, the Percent Effect in test [6] is 3.26%; in the test listed under Homo sapiens, -34.5%; in test [7], 3.19%; in test [8], 6.41%; in test [9], -1.12%.

For `Cc1ccc(-c2csc(N)c2C#N)cc1`, the Percent Effect in test [1] is -0.493%; in test [2], 6.67%; in test [3], -1.04%; in test [4], 11.3%; in the test on Trypanosoma cruzi, -3.34%; in [5] it was -4.05%. Also, the Percent Effect in test [6] is 13.1%; in the test listed under Homo sapiens, 28%; in [7], -6.35%; in test [8], -12.8%; in test [9] it was 2.72%.

On to `Cc1nc(N2CCCC2)nc2c1CCN(C(=O)CC1CC1)CC2`, for which the Percent Effect in test [1] is -4.09%; in test [2], 20%; in test [3] it was -2.46%; in test [4] it was 4.72%; with Trypanosoma cruzi, 2.75%; in [5], -7.22%. In addition, the Percent Effect in test [6] was 16.1%; in the test filed under Homo sapiens it was 9.15%; in test [7], -2.12%; in test [8], 10.3%; in test [9] it was -11%.

Consider `CCc1cccc(NS(=O)(=O)c2cc3c(c(C(=O)O)c2)OCCO3)c1`, for which the Percent Effect is -5.6% in [1]; 1.27% in test [2]; -5.84% in [3]; 0.409% in test [4]; -1.33% in the test with Trypanosoma cruzi; -0.645% in test [5]. The Percent Effect in test [6] is 20.9%; in the test filed under Homo sapiens, -2.39%; in test [7] it was -7.29%; in test [8], -7.59%; in test [9], -30.6%.
